HIF-2a block: HIF-2a reporter inhibitors, primary screen, luminescence, 786-0 RCC cells | 786-0 RCC cells HIF-2a reporter, luciferase luminescence, overnight | AID 624352, 2012 | 360,000 compounds, 0.72% hits | inhibition, % at 18.8 µM;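 active = inhibition of the luminescence signal of 40% or more relative to plate controls, in a single-dose primary screen at 18.75 µM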
TWEAK-Fn14 inh: inhibitors of TWEAK-Fn14 signaling, primary screen, luciferase reporter cells, uHTS. TWEAK-stimulated Fn14 reporter cells, luciferase luminescence, 8 h. inhibition, % at 10 µM. 360,000 compounds, 2% hits; in the data active = inhibition above about 50%
TROY signal inh: inhibitors of TROY-driven NF-kB signaling, primary screen, Q293 LMP1-TROYcd cells, NF-kB luciferase, uHTS; Q293 LMP1-TROYcd NF-kB luciferase reporter, 4 h; inhibition, % at 10 µM; 360,000 compounds, 0.98% hits; AID 1347056, 2019;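 active = compounds whose plate-normalised and pattern-corrected inhibition of the luciferase reporter signal at the single screening dose is 50% or more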
Peg3 prom inh-1: Peg3 promoter-driven luciferase inhibitors, primary screen, cell-based, HeLa, luciferase luminescence; AID 588405, 2011; 360,000 compounds, 1.7% hits; inhibition, % at 20 µM; HeLa PEG-Prom luciferase reporter, overnight;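 active = inhibition of at least 50% at 20 µM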
MITF TRPM1 inh: inhibitors of MITF-dependent TRPM1 promoter reporter, primary screen, cell-based, SK-MEL-5, single point, luciferase; SK-MEL-5 TRPM1 promoter luciferase, 24 h; 330,000 compounds, 0.83% hits; inhibition, % at 12.5 µM;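 active = mean inhibition across replicates of 60% or more, whatever share of single replicates reaches that level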
LMP1 NFkB inh: EBV LMP1-driven NF-kappaB luciferase reporter inhibitors, primary screen, cell-based, luminescence, single point. LMP1-induced NF-kappaB luciferase reporter cells. inhibition, % at 12.5 µM. 350,000 compounds, 0.69% hits; in the data active = inhibition above about 41%;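 note: 0% = neutral control wells and 100% = reference inhibitor control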
Peg3 prom inh-2: Peg3 promoter reporter inhibitors, retest, confirmation, cell-based, HeLa, luciferase reporter, single concentration; shares compounds with Peg3 prom inh-1; HeLa PEG-Prom luciferase reporter, luminescence, overnight; 1,300 compounds, 84% hits; inhibition, % at 20 µM;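 active = at 20 µM dose, 40% or more inhibition averaged across four replicates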
* hit, by the source's call; / = not tested or not shown. An excerpt weighted towards active compounds, which were near 4% of everything screened.

SMILES	HIF-2a block	TWEAK-Fn14 inh	TROY signal inh	Peg3 prom inh-1	MITF TRPM1 inh	LMP1 NFkB inh	Peg3 prom inh-2
O=C(C[C@@H]1CC[C@H](NC(=O)Cc2ccccn2)[C@@H](CO)O1)NCCc1ccccc1	0	/	/	/	/	/	/
CCOc1ccc(Nc2c3ccccc3nc3ccccc23)cc1	35	-80	-15	85*	17	7	85*
Cc1nc2sccn2c(=O)c1S(=O)(=O)Nc1ccc(N2CCN(S(C)(=O)=O)CC2)cc1	6	11	6	39	13	0	/
COC(=O)c1ccccc1NC(=O)COC(C)=O	12	3	12	16	2	-6	/
COC(=O)CSC1=NS(=O)(=O)c2ccccc21	-21	-27	32	74*	53	-6	80*
O=C(Nc1ccccc1C(=O)Nc1nnc(C(F)(F)F)s1)c1ccccc1	-12	87*	59*	59*	-1	8	87*
Cc1c(CCOC(=O)C23CC4CC(CC(C)(C4)C2)C3)sc[n+]1CC(=O)c1ccccc1	15	6	42	54*	3	-6	91*
CC1(C(=O)Nc2ccc(Cl)cc2)Cc2c(-c3cccc(C(F)(F)F)c3)ccnc2O1 (stereo not drawn)	8	-2	3	25	/	/	/
CC(C)NC(=O)NC(=O)COC(=O)c1c2c(nc3ccccc13)CCC2	16	45	32	92*	23	8	86*
CS(=O)(=O)c1ccc(-c2sc3ccccc3c2C#CCCO)cc1	-9	-1	5	54*	6	-19	60*
Cc1ccc(S(=O)(=O)CCc2nnc(NC(=O)c3cnccn3)s2)cc1	10	-6	-19	17	-1	20	/
Cc1ccc(S(=O)(=O)N2CCN(C(=O)CCC(=O)NCc3cccc(C(F)(F)F)c3)CC2)cc1	12	12	11	17	12	-7	/
Cc1ccc2sc(N(CCCN(C)C)C(=O)c3ccc(S(=O)(=O)N4CCc5ccccc5C4)cc3)nc2c1C	27	-73	-80	59*	65*	-20	57*
COc1ccc(C(=O)c2sc(Nc3cccc(OC)c3)c(C(=O)Nc3cccc(C)c3C)c2N)cc1	7	18	29	97*	34	4	34
COC(=O)c1ccccc1NC(=O)CSc1ncn[nH]1	14	-24	-9	10	2	-3	/
Cc1[nH]nc(S(=O)CC(=O)O)c1[N+](=O)[O-] (stereo not drawn)	24	61*	88*	51*	-9	-4	26
C[C@H](CO)N1C[C@H](C)[C@@H](CN(C)C(=O)Nc2ccc3c(c2)OCO3)Oc2c(NC(=O)Nc3ccccc3)cccc2C1=O	-11	-4	-7	6	-1	-2	/
Cc1cc(NC(=O)CCC(=O)N(CCC(C)C)C(C(=O)NCC2CCCO2)c2ccccc2C)no1 (stereo not drawn)	5	9	-3	-2	-12	1	/
Cc1cc(NC(=O)c2cncc(Br)c2)ccc1NC(=O)c1cc2ccccc2o1	19	-24	31	85*	65*	5	35
COc1ccc(-c2ccc(-c3nc4c(c(=O)[nH]c(=O)n4Cc4ccccc4)n3C)o2)c([N+](=O)[O-])c1	3	-1	-25	57*	6	1	16
Cc1cccc(OCC(=O)NCC(=O)N/N=C/c2cc(Br)cc(Br)c2O)c1	14	7	28	57*	9	24	63*
C[C@@H](N)C(=O)N[C@H]1CCC2C3CC=C4C[C@@H](O)CC[C@]4(C)C3CC[C@@]21C (stereo partly drawn)	7	19	-7	-1	-13	-1	/
CC1CC(C)CN(C(=O)CN2C(=O)NC3(CCCCCCC3)C2=O)C1 (stereo not drawn)	12	-10	2	-5	0	0	/
O=C(NCCc1ccccc1)c1ccc2c(c1)OCO2	54*	94*	70*	58*	53	49*	52*
Cc1ccc(-n2cc(-c3ccccc3)c3c(N4CCOCC4)ncnc32)cc1	16	27	23	67*	1	-5	63*
